Experimental data taken from PubChem BioAssay AID1159580 (chemical genetic matrix, 2015).
“And” between values parts separate entries of the source, which are not always exact repeats. Identical values can stand only once. Among all 5,500 compounds or so, about 2,000 (36%) were called active. Roughly 18% stayed inconclusive and do not appear here. No stated cut-off is given here; in the data, active means normalized growth mostly below about 0.91 (no sharp cut-off); inconclusive means no clear call, values can overlap the other calls; inactive means mostly above about 0.92. The list shows a part of the results. Where a structure was tested more than once in an assay, its records may differ in their call.

Assay: chemical genetic growth profiling, strain panel (AID 1159580);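 further: tested at 20 µM; growth read once vehicle control cultures reached saturation at 30 °C; 1 = growth at the plate median or of vehicle wells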
Conditions: S. cerevisiae deletion strains, growth OD

Measured: normalized growth

CN(C)CCCN1c2ccccc2Sc2ccc(C(F)(F)F)cc21
active: locus YAL021C, strain ccr4, stronger effect = lower value 0.799 | locus YAL026C, strain drs2, stronger effect = lower value 0.329 | locus YDR069C, strain doa4, stronger effect = lower value 0.846 | locus YDR137W, strain rgp1, stronger effect = lower value 1.25 [resistant] | locus YDR195W, strain ref2 1.27 [resistant] | locus YDR392W, strain spt3, stronger effect = lower value 1.22 [resistant] | locus YFR010W, strain ubp6, stronger effect = lower value 0.831
0.976 (inactive) and 0.395 (active): locus YGR229C, strain SMI1, stronger effect = lower value
inactive: locus YAL013W, strain DEP1, stronger effect = lower value 0.982 and 0.939 | locus YAL030W, strain snc1, stronger effect = lower value 1.01 | locus YAL040C, strain CLN3, stronger effect = lower value 0.99 | locus YBL061C, strain skt5, stronger effect = lower value 1.02 | locus YBR009C, strain hhf1, stronger effect = lower value 0.961 | locus YBR021W, strain FUR4, stronger effect = lower value 1.04 | locus YBR023C, strain chs3, stronger effect = lower value 0.999 | locus YBR171W, strain sec66, stronger effect = lower value 1.03 | locus YBR229C, strain ROT2, stronger effect = lower value 0.955 | locus YBR231C, strain swc5, stronger effect = lower value 1.04 | locus YBR279W, strain paf1, stronger effect = lower value 1.01 | locus YCL011C, strain gbp2, stronger effect = lower value 1.01 | locus YCL016C, strain dcc1, stronger effect = lower value 1.01 | locus YCL029C, strain bik1, stronger effect = lower value 0.968 | locus YCL061C, strain MRC1 (second series), stronger effect = lower value 0.987 | locus YCL061C, strain MRC1, stronger effect = lower value 1.02 | locus YCL069W, strain vba3, stronger effect = lower value 1.01 | locus YCR088W, strain abp1, stronger effect = lower value 1.02 | locus YDL005C, strain med2, stronger effect = lower value 1.06 | locus YDL035C, strain GPR1, stronger effect = lower value 0.983 | locus YDL040C, strain nat1, stronger effect = lower value 1.01 | locus YDL074C, strain BRE1, stronger effect = lower value 1.01 | locus YDL101C, strain DUN1, stronger effect = lower value 0.981 | locus YDL134C, strain PPH21, stronger effect = lower value 0.99 | locus YDL185W, strain tfp1, stronger effect = lower value 0.963 | locus YDL192W, strain arf1, stronger effect = lower value 0.963 | locus YDR001C, strain nth1, stronger effect = lower value 1.02 | locus YDR101C, strain arx1, stronger effect = lower value 0.994 | locus YDR150W, strain NUM1, stronger effect = lower value 0.978 and 0.989 | locus YDR159W, strain sac3, stronger effect = lower value 1.07 | locus YDR162C, strain NBP2, stronger effect = lower value 0.971 | locus YDR297W, strain sur2, stronger effect = lower value 1.02 | locus YDR318W, strain mcm21, stronger effect = lower value 1 | locus YDR334W, strain swr1, stronger effect = lower value 1.02 | locus YDR335W, strain msn5, stronger effect = lower value 1.02 | locus YDR363W, strain ESC2, stronger effect = lower value 0.896 | locus YDR388W, stronger effect = lower value 0.986 | locus YDR502C, strain sam2, stronger effect = lower value 0.992 | locus YEL003W, strain gim4, stronger effect = lower value 1 | locus YEL037C, strain rad23, stronger effect = lower value 1.01 | locus YEL061C, strain CIN8 (second series), stronger effect = lower value 1.01 | locus YEL061C, strain CIN8, stronger effect = lower value 0.989 | locus YER002W, strain NOP16, stronger effect = lower value 1.04 | locus YER015W, strain faa2, stronger effect = lower value 1.01 | locus YER016W, strain bim1, stronger effect = lower value 1.02 | locus YER110C, stronger effect = lower value 0.961 | locus YER111C, strain swi4, stronger effect = lower value 1.01 | locus YER155C, strain BEM2 (second series), stronger effect = lower value 1.06 | locus YER155C, strain BEM2, stronger effect = lower value 1 | locus YER167W, strain BCK2, stronger effect = lower value 0.997 | locus YGL078C, strain dbp3, stronger effect = lower value 0.985 | locus YGL086W, strain mad1, stronger effect = lower value 0.998 | locus YGL167C, strain pmr1, stronger effect = lower value 1.02 | locus YGL173C, strain kem1, stronger effect = lower value 0.996 | locus YGL227W, strain vid30, stronger effect = lower value 1.03 | locus YGL240W, strain doc1, stronger effect = lower value 1.05 | locus YGL248W, strain PDE1, stronger effect = lower value 0.983 | locus YGL253W, strain hxk2, stronger effect = lower value 1 | locus YGR078C, strain PAC10, stronger effect = lower value 1.01 | locus YGR135W, strain pre9, stronger effect = lower value 0.982 | locus YGR252W, strain gcn5, stronger effect = lower value 0.989 | locus YHR013C, strain ard1, stronger effect = lower value 0.939 | locus YHR027C, strain rpn1, stronger effect = lower value 1.01 | locus YHR030C, strain SLT2, stronger effect = lower value 0.991 and 1 | locus YHR079C, strain IRE1 (second series), stronger effect = lower value 0.975 | locus YHR079C, strain IRE1, stronger effect = lower value 0.991 | locus YHR094C, strain hxt1, stronger effect = lower value 0.981 | locus YHR129C, strain ARP1, stronger effect = lower value 1 | locus YHR142W, strain chs7, stronger effect = lower value 0.958 | locus YHR200W, strain rpn10, stronger effect = lower value 0.988 | locus YIL066C, strain RNR3, stronger effect = lower value 0.973 | locus YIL073C, strain SPO22, stronger effect = lower value 0.942 | locus YIL125W, strain kgd1, stronger effect = lower value 0.974 | locus YIR030C, strain dcg1, stronger effect = lower value 0.974 | locus YJL092W, strain hpr5, stronger effect = lower value 1.01 | locus YJL095W, strain BCK1 (second series), stronger effect = lower value 0.968 | locus YJL095W, strain BCK1, stronger effect = lower value 1.02 and 0.998 | locus YJL115W, strain asf1, stronger effect = lower value 1.03 | locus YJL129C, strain trk1, stronger effect = lower value 1.03 | locus YJL134W, strain LCB3, stronger effect = lower value 0.987 | locus YJL154C, strain vps35, stronger effect = lower value 1.01 | locus YJL164C, strain tpk1, stronger effect = lower value 0.921 | locus YJL166W, strain qcr8, stronger effect = lower value 0.951 | locus YJL168C, strain set2, stronger effect = lower value 0.978 | locus YJL187C, strain SWE1 (second series), stronger effect = lower value 0.992 | locus YJL187C, strain SWE1, stronger effect = lower value 1.01 | locus YJR043C, strain POL32, stronger effect = lower value 1
